Assay results published in PubChem BioAssay (Tox21).
Records with an inconclusive call do not appear. Activity calls are given as the source filed them. Unless noted, calls come from the whole dose curve; as a rule, active = well fitted curve in the direction sought with a large enough effect in the repeat runs; inconclusive = weak or mixed curves; inactive = no such curve, though single readings can be large; an effect the other way counts as inactive or inconclusive.

Experiments:
[1] = qHTS assay for small molecule agonists of the p53 signaling pathway (AID 651631; calls by dose curve; note: nearly all actives have a fitted effect of over 15% in size)
In short: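 Quantitative high-throughput format: 4,000 p53RE-bla HCT-116 cells/well, 5 h pre-incubation, 16 h compound exposure at 37 °C, 2 h room-temperature substrate step, fluorescence intensity measured.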

[2] = qHTS assay for small molecules that induce genotoxicity in human embryonic kidney cells expressing luciferase-tagged ATAD5 (AID 651632); note: nearly all actives have a fitted effect of over 15% in size
In short: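 Luminescent reporter readout, HEK293T ATAD5-luc line: 16 hr drug exposure (37C, 5% CO2) followed by Amplite, 30 min RT.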

[3] = qHTS assay for small molecule agonists of the p53 signaling pathway - cell viability (AID 651633; calls by dose curve;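 note: p53RE-bla HCT reporter cells with a stable beta-lactamase p53 reporter; series mostly up to about 83 µM; nearly all actives have a fitted effect of over 30% in size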)
In short: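 p53RE-bla cells were treated with compound for 16 hours at 37 C. Cytotoxicity was then measured as CellTiter-Glo luminescence after 30 min at room temperature.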

[4] = qHTS assay for small molecules that induce genotoxicity in human embryonic kidney cells expressing luciferase-tagged ATAD5 - cell viability (AID 651634; calls by dose curve; note: nearly all actives have a fitted effect of over 25% in size)
In short: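 Viability read: CellTiter-Fluor fluorescence, 30 min at 37C. Cells: HEK293T, luciferase-tagged ATAD5. Exposure: 15.5 hr, 37C, 5% CO2, compound or DMSO vehicle.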

[5] = qHTS assay for small molecule disruptors of the mitochondrial membrane potential - cell viability (AID 720634; calls by dose curve;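 note: human HepG2 liver cancer cells; series mostly up to about 83 µM; nearly all actives have a fitted effect of over 20% in size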)
In short: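 HepG2, 1 hr compound, 37 C. ATP luminescence via CellTiter-Glo, 30 min RT, same well as m-MPI.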

[6] = qHTS assay for small molecule disruptors of the mitochondrial membrane potential (AID 720635)
In short: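 HepG2 cells exposed to compound 1 hr at 37C, then Mito-MPS dye 30 min. Ratio read of aggregate (540/590 nm) versus monomer (490/535 nm) fluorescence.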

[7] = qHTS assay to test for compound auto fluorescence at 590 nm (red) in HepG2 cells (AID 720674)
In short: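 Seeding: 2,000 HepG2 cells/well, MEM/10% FBS, overnight 37 C. Dosing: compound vs DMSO. Incubation: 1 hr, 37 C, 5% CO2. Read: fluorescence 540 ex/590 em, Rose Bengal sodium as red reference.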

[8] = qHTS assay to test for compound auto fluorescence at 535 nm (green) in HepG2 cells (AID 720675)
[9] = qHTS assay to test for compound auto fluorescence at 460 nm (blue) in HEK293 cells (AID 720678)
In short: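 Triamterene serves as the blue fluorophore standard. Compound signal at 405/460 nm is read in HEK293 wells (2,000 cells, 10% dialyzed FBS) after overnight treatment at 37C.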

[10] = qHTS assay to test for compound auto fluorescence at 535 nm (green) in HEK293 cells (AID 720680)
[11] = qHTS assay to test for compound auto fluorescence at 460 nm (blue) in HEK293 cell free culture (AID 720681)
In short: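 Compounds were added to cell-free DMEM with 10% FBS and fluorescence read directly. The blue channel used 405 nm excitation and 460 nm emission, with triamterene as the reference fluorophore.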

[12] = qHTS assay to test for compound auto fluorescence at 535 nm (green) in HEK293 cell free culture (AID 720682)
In short: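 Measurement is a direct plate read of green fluorescence (485 nm in, 535 nm out) after compound addition to serum-supplemented DMEM lacking cells, with fluorescein used to express intensities.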

[13] = qHTS assay to test for compound auto fluorescence at 590 nm (red) in HEK293 cell free culture (AID 720683)
In short: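 Cell-free wells of DMEM with 10% FBS received compound, and intrinsic fluorescence was read at excitation/emission 540/590 nm. Values expressed as equivalence to Rose Bengal sodium.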

[14] = qHTS assay to test for compound auto fluorescence at 590 nm (red) in HepG2 cell free culture (AID 720684)
In short: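 Compound was pinned into wells holding MEM with 10% FBS and no cells, and red fluorescence was read at Ex/Em 540/590 nm. Signal is expressed as auto fluorescence equivalency relative to Rose Bengal sodium.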

[15] = qHTS assay to test for compound auto fluorescence at 460 nm (blue) in HepG2 cell free culture (AID 720685)
In short: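 Compound (23 nL) or DMSO pinned into cell-free MEM with 10% FBS; blue fluorescence read at 405/460 nm excitation/emission, expressed as auto-fluorescence equivalency to triamterene.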

[16] = qHTS assay to test for compound auto fluorescence at 535 nm (green) in HepG2 cell free culture (AID 720686)
[17] = qHTS assay to test for compound auto fluorescence at 460 nm (blue) in HepG2 cells (AID 720687)
In short: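 HepG2 cells in MEM with 10% FBS, attached overnight at 37 C, were exposed to compound or DMSO for 1 hr at 37 C, 5% CO2. Blue fluorescence was read at 405/460 nm, with triamterene as reference fluorophore.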

[18] = qHTS assay to test for compound auto fluorescence at 590 nm (red) in HEK293 cells (AID 720679)
In short: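 We plated HEK293 cells in 10% dialyzed FBS medium, let them adhere for 4-5 hr, then added 23 nL compound. Overnight at 37C and 5% CO2 preceded fluorescence measurement at 540/590nm.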

[19] = molecular target: Glucocorticoid receptor (Homo sapiens) (UniProt P04150); assay: qHTS assay to identify small molecule agonists of the glucocorticoid receptor (GR) signaling pathway (AID 720691; active = well fitted activation curve with a large enough effect in the signal ratio in the repeat runs, not every such curve was filed as active; the % refers to the signal ratio)
Chain of Glucocorticoid receptor (Homo sapiens) (P04150 whole entry, looked up): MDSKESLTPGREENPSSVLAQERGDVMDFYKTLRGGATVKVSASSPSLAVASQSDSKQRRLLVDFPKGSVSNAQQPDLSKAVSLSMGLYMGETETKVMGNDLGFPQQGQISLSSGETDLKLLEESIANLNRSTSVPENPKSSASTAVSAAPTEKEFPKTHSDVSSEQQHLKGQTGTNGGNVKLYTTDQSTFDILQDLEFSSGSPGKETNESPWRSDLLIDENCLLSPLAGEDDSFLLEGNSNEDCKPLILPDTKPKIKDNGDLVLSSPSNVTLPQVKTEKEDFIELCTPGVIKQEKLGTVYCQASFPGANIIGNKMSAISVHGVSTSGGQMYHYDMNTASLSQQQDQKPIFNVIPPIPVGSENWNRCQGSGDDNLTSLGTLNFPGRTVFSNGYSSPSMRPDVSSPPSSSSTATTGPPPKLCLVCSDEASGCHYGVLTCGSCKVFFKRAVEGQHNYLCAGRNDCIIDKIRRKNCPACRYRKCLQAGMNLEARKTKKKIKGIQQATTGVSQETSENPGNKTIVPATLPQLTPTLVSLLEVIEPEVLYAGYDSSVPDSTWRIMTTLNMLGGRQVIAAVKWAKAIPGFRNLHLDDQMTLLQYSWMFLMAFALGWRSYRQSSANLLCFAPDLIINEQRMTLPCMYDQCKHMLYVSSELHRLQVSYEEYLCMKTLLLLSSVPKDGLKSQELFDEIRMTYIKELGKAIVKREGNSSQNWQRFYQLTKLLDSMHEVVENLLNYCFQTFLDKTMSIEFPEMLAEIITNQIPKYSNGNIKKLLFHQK
In short: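 qHTS in GR-bla HeLa cells: 4 h settling at 37 C/5% CO2, 18 h compound incubation at 37 C, 2 h LiveBLAzer B/G FRET substrate at room temperature, fluorescence intensity measured.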

[20] = molecular target: Glucocorticoid receptor (Homo sapiens) (UniProt P04150); assay: qHTS assay to identify small molecule antagonists of the glucocorticoid receptor (GR) signaling pathway (AID 720692; active = well fitted inhibition curve with a large enough effect in the signal ratio in the repeat runs, not every such curve was filed as active; the % refers to the signal ratio)
In short: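 Inhibition of glucocorticoid signalling is measured in HeLa cells with a GRE-controlled beta-lactamase reporter; cells are co-treated with compound and 5 nM dexamethasone (final) for 18 h before FRET substrate readout.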

Measured: Potency

CC(C)OC(=O)Nc1ccccc1
not listed: [18] | [19] | [20]
inactive: all other assays above

CC(C)(C)OOC(C)(C)C
inactive: all assays above

COP(N)(=O)SC (stereo unspecified)
not listed: [7]
inactive: all other assays above

NCCc1ccc(O)cc1
not listed: [7] | [18]
inactive: all other assays above

COCCl
not listed: [6] | [18]
inactive: all other assays above

CCN(CC)c1ccccc1
not listed: [6] | [7]
inactive: all other assays above

c1ccc(-c2ccccc2)cc1
not listed: [6] | [7]
inactive: all other assays above

O=S(=O)(c1ccc(O)cc1)c1ccc(O)cc1
not listed: [6] | [18]
inactive: all other assays above

CCOP(OCC)OCC
not listed: [6] | [7] | [18] | [19] | [20]
inactive: all other assays above

Cc1cc(Cl)ccc1O
not listed: [6]
inactive: all other assays above

CCCC1COC(Cn2cncn2)(c2ccc(Cl)cc2Cl)O1 (stereo unspecified)
not listed: [6] | [7]
inactive: all other assays above

Nc1ccc(Oc2ccc(N)cc2)cc1
not listed: [6] | [10]
inactive: all other assays above

ClCCBr
not listed: [6] | [7] | [19] | [20]
inactive: all other assays above

c1cc2c3c(cccc3c1)CC2
not listed: [6] | [10] | [18]
inactive: all other assays above

CCOC(=O)c1ccccc1C(=O)OCC
not listed: [6]
inactive: all other assays above

O=C(O)c1ccccn1
not listed: [6] | [7] | [18]
inactive: all other assays above

CC1OC(C)OC(C)O1 (stereo unspecified)
not listed: [6] | [7] | [10] | [18] | [19] | [20]
inactive: all other assays above

CN=C=S
not listed: [6] | [10] | [18] | [19] | [20]
inactive: all other assays above

O=[N+]([O-])c1ccccc1
not listed: [6] | [7]
inactive: all other assays above

CCN(CC)CCO
not listed: [6] | [10]
inactive: all other assays above

CCCCCOC(=O)c1ccccc1C(=O)OCCCCC
not listed: [6] | [18]
inactive: all other assays above

BrCCBr
not listed: [6] | [10]
inactive: all other assays above

COC(=O)NC(=S)Nc1ccccc1NC(=S)NC(=O)OC
not listed: [6] | [7]
inactive: all other assays above

CC(C)(C)OOC(=O)c1ccccc1
not listed: [6] | [18]
inactive: all other assays above

CN(C)N=O
not listed: [6] | [7]
inactive: all other assays above

CCNc1nc(NC(C)(C)C)nc(SC)n1
not listed: [6] | [7] | [10]
inactive: all other assays above

CC(Br)C(=O)O (stereo unspecified)
not listed: [6] | [18]
inactive: all other assays above

C#CC(C)(C)NC(=O)c1cc(Cl)cc(Cl)c1
not listed: [6] | [18]
inactive: all other assays above

CC(C)(Cl)Cl
not listed: [6] | [10]
inactive: all other assays above

[N-]=[N+]=[N-]
not listed: [6] | [7]
inactive: all other assays above

c1ccc2c(c1)oc1ccccc12
not listed: [6] | [18]
inactive: all other assays above

CC(NC(C)(C)C)C(=O)c1cccc(Cl)c1 (stereo unspecified)
not listed: [6] | [7] | [10]
inactive: all other assays above

COC(=O)NS(=O)(=O)c1ccc(N)cc1
not listed: [6]
inactive: all other assays above

O=NN1CCCC1
not listed: [6] | [7]
inactive: all other assays above
